# Among all 310,000 compounds or so, about 2,200 (0.71%) showed an effect of 50% or more. The effect is printed as a negative number. The sample as a whole holds a higher share of strong results than the screen did.
# Biological target: human ether-à-go-go-related gene (hERG) potassium channel (human, UniProt Q12809)
# Assay: primary screen, population patch clamp on CHO cells stably expressing hERG; higher = less effect of the substance
# human ether-à-go-go-related gene (hERG) potassium channel, sequence (Q12809 whole entry, looked up): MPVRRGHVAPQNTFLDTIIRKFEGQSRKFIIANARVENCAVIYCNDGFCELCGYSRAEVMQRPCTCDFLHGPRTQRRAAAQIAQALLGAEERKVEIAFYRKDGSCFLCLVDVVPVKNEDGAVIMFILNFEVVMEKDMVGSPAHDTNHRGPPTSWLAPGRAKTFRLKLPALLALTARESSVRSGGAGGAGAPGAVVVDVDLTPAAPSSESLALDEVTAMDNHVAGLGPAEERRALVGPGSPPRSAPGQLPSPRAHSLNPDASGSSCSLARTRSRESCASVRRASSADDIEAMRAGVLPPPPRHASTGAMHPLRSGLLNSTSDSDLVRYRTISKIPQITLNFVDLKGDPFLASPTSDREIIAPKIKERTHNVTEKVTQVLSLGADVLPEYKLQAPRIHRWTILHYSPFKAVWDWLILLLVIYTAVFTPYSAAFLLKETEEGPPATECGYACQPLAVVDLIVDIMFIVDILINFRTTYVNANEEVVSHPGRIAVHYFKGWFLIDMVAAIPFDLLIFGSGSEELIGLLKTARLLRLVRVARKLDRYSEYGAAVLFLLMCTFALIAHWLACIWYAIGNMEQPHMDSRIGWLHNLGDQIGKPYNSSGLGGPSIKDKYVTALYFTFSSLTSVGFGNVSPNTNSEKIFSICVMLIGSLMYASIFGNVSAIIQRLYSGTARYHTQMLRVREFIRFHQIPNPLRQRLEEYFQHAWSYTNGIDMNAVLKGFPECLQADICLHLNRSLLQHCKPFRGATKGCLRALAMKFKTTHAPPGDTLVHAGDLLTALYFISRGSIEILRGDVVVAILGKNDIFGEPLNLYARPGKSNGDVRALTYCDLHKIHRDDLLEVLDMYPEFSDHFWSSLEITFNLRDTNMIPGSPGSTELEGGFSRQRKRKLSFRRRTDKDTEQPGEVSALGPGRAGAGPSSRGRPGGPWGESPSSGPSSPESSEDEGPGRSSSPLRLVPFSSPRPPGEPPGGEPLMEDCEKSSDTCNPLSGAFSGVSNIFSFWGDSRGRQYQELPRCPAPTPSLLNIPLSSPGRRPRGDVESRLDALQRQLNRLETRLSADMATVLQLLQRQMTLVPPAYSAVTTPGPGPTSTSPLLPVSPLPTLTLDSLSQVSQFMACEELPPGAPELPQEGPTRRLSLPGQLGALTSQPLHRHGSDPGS
row,SMILES,"hERG current change (%, negative = inhibition) at 1uM [%]"
1,COc1ccc(NC(C)=[N+](C)CCNS(=O)(=O)c2ccc(Cl)cc2)cc1.[I-],-59.5
2,COC(=O)c1cc(S(=O)(=O)N2CCCCCC2)c[nH]1,12.4
3,COCCCN1CCN(c2nnc3n2-c2sc(Br)cc2C(c2ccccc2Cl)=NC3)CC1.CS(=O)(=O)O,-11.9
4,O=C(Nc1ccnn1C1CCN(Cc2cccnc2)CC1)c1ccccc1Cl,-11.5
5,CC(=O)N1C[C@H](O)C[C@H]1C(=O)O,-19
6,CC12CCC(=O)N1C(C(=O)Nc1cc(C(F)(F)F)ccc1N1CCOCC1)CS2 (centres unmarked),10.5
7,COc1ccc(Nc2nc(NCCCN3CCOCC3)nc(N)c2[N+](=O)[O-])cc1,3.71
8,COc1ccc(-c2cc(C)no2)cc1S(=O)(=O)N(C)c1ccc(C)cc1,4.37
9,Cc1ccc2cc(CN(Cc3ccco3)C(=O)C3CCCCC3)c(=O)[nH]c2c1C,6.2
10,CCOc1cc(CO)cc(Br)c1OCC(=O)Nc1ccccc1C,6.36
11,O=C(Cn1cnc(S(=O)(=O)N2CCCC2)c1)Nc1cccc(F)c1,14.4
12,O=C(c1cccc(C(F)(F)F)c1)C1CCCN(Cc2cccn2-c2ccccn2)C1 (centres unmarked),-90.4
13,Cc1cccc(/C=N/n2c(-c3ccccn3)n[nH]c2=S)c1,14.4
14,COc1ccc(CN2CCC(CO)(Cc3ccccc3)CC2)cc1Cn1cccn1,-55.9
15,CCN1CCN(c2nc(Nc3cccc(OC)c3)nc(N)c2[N+](=O)[O-])CC1,-60.6
16,CC(C)CCC(CCN1CCOCC1)c1ccc2c(c1)OCO2.Cl (centres unmarked),-76.8
17,Cc1c(F)cccc1NC(=O)CSCC(=O)Nc1ccccc1,5.59
18,NS(=O)(=O)c1ccc(CCNc2nc(CN3CCCCC3)nc3sc4c(c23)CCC4)cc1,-53
19,CCN1CCN(C(=S)c2ccc(SC)cc2)CC1,-18
20,O=C(NCc1ccccc1)C1(C(F)(F)F)C/C(=C\CCO)CCCO1 (centres unmarked),14.1
21,CC(CN1CCC(n2nccc2NC(=O)C2CCCC2)CC1)c1ccccc1 (centres unmarked),2.95
22,CN(C)CCCNc1ncc(C(F)(F)F)cc1Cl,10.3

row,SMILES,"hERG current change (%, negative = inhibition) at 1uM [%]"
1,CCCCc1nc(Cl)c(C#N)c2c1CCCC2,5.82
2,Cc1ccccc1S(=O)(=O)N(CC(O)CN1CCCCC1)c1ccccc1 (centres unmarked),-71.2
3,O=C(c1cc2cc([N+](=O)[O-])ccc2oc1=O)N1CCOCC1,7.86
4,Cc1cc(C)cc(NC(=O)CN2CCC(NC(=O)c3cccc(F)c3)CC2)c1,4.29
5,O=C(OCc1ccc2c(c1)OCO2)c1ccc(S(=O)(=O)N2CCCC2)cc1,3.44
6,CN/C=C(/Cl)P(=O)(OC(C)C)OC(C)C,11
7,CCOc1ccc(CCNC(=O)CS(=O)(=O)Cc2nc(-c3ccc(OC)cc3)oc2C)cc1,-0.117
8,Cc1ccc(C(=O)c2coc3ccc(O)c(CN(C)C)c23)cc1.Cl,-16.2
9,CCCN1Cc2cccc(C(=O)NCc3ccc(C)cc3)c2C1=O,-4.32
10,CCOc1ccc(-c2c(C)n(-c3ccc(OCC)cc3)c3[n+]2CCCCC3)cc1.[O-][Cl+3]([O-])([O-])[O-],-50.8
11,CC(NC(=O)Cc1ccccc1)c1cc2c(cc1Br)OCCCO2 (centres unmarked),6.49
12,O=C(Oc1ccc(C(=S)N2CCOCC2)cc1)c1ccccc1[N+](=O)[O-],21.2
13,C=CCc1ccccc1OCC(O)CN1CCN(c2ccc(OC)cc2)CC1.Cl (centres unmarked),-27.3
14,CCCCN(C)C(=O)C1CCN(Cc2cccnc2)CC1,10.1
15,O=C(NCc1ccco1)c1ccc2c(=O)n(CC3CCCO3)c(=S)[nH]c2c1 (centres unmarked),4.98
16,COc1cc(CCC(=O)OCC(=O)Nc2ccc(C)cc2Cl)cc(OC)c1OC,15.1
17,C[C@]12CCC[C@H](O1)[C@H]([C@@H](O)c1ccccc1)O2,16.5
18,Cc1coc2cc3oc(=O)c(CCC(=O)N4C[C@H]5C[C@@H](C4)c4cccc(=O)n4C5)c(C)c3cc12,-16.8
19,Cl.O=C(CN1CCN(c2ccc(F)cc2)CC1)N1CCC(Cc2ccccc2)CC1,-5.57
20,CN(C(=O)c1ccncc1)c1nnc(-c2cccnc2)s1,12.8
21,COc1cc(O)c(C(CCN2CCN(c3ccccc3)CC2)c2ccc3c(c2)OCO3)c(OC)c1 (centres unmarked),5.8
22,CCOC(=O)C1(CCOc2ccccc2)CCN(Cc2ccc(C)s2)CC1,-65.4

row,SMILES,"hERG current change (%, negative = inhibition) at 1uM [%]"
1,CCN1C(=O)C2(C(C(=O)c3ccc(C)o3)=C(O)C(=O)N2CCCN(C)C)c2ccccc21 (centres unmarked),14
2,CS(=O)(=O)NCc1nnc(SCc2c(F)cccc2Cl)o1,-1.52
3,O=C(c1ccccc1)c1ccc(NCCCn2ccnc2)c([N+](=O)[O-])c1,-65.4
4,CC(C)n1c(/C=C/[C@H](O)C[C@H](O)CC(=O)[O-])c(-c2ccc(F)cc2)c2ccccc21.[Na+],11.8
5,CC(C)C(NC(=O)c1c(F)cccc1F)C(=O)NCC(c1ccccc1)N(C)C (centres unmarked),7.89
6,Cc1ccc(C(=O)NCCN2C3=NC[C@H](C(C)C)N3C[C@H]2Cc2ccc(O)cc2)cc1Br,0.0506
7,O=C(O)CC1SC(=O)N(CC(=O)c2ccccc2)C1=O (centres unmarked),8.06
8,CCOC(=O)C1(Cc2ccccc2)CCN(Cc2cn[nH]c2-c2ccccc2)CC1,1.58
9,CN1C(=O)CSc2ccc(NC(=O)Nc3ccccn3)cc21,8.01
10,CCOC(=O)c1oc2ccccc2c1NC(=O)COc1ccc(F)cc1,12.4
11,O=C(c1cc(-c2ccncc2)nc2ccc(Br)cc12)N1CCN(c2ccccn2)CC1,-9.18
12,CCN(CC)c1ccc(NC(=O)CN2CCN(CC(=O)Nc3ccc(OC)cc3)CC2)cc1,-59.5
13,Cc1cccc(N2CCN(C(=O)c3cc(S(=O)(=O)N(C)C)ccc3N3CCCC3)CC2)c1C,5.76
14,COc1nc(-c2ccccc2)ccc1-c1noc(COc2ccccc2)n1,17.7
15,CC(=O)c1ccc(-c2ccc(C(=O)NC3CCCCCC3)o2)cc1,29.5
16,Cc1nnc2ccc(-c3cccc(NC(=O)c4ccc(Cl)nc4)c3)nn12,-1.98
17,O=C(O)C(=O)O.c1ccc(CCN(Cc2ccccc2)C2CCN(C3CCCC3)CC2)cc1,-68.9
18,Cc1cc(N2C(=O)C(O)=C(C(=O)c3cc4ccccc4o3)C2c2ccc(Cl)cc2)no1 (centres unmarked),1.55
19,CCN(Cc1ccncc1)C(=O)c1cc(COc2c(C)cccc2C)on1,-63.1
20,CCCCn1c(N)c(N(CCC(C)C)C(=O)c2ccc(C)c(S(=O)(=O)N3CCOCC3)c2)c(=O)[nH]c1=O,5.89
21,O=C(COc1ccc(Cl)cc1)N1CCN(C2CCCC2)CC1.O=C(O)C(=O)O,-68.4
22,O=C(NCc1cc(C(F)(F)F)cc(C(F)(F)F)c1)C1CC(c2ccc(C(F)(F)F)cc2)=NO1 (centres unmarked),18.6

row,SMILES,"hERG current change (%, negative = inhibition) at 1uM [%]"
1,S=C(Nc1ccc(Cl)cc1)N(CCCN1CCOCC1)Cc1ccco1,-8.98
2,CCCNS(=O)(=O)c1cc(Br)cc2c1N(C(=O)CC)CC2,4.42
3,OCC1(CCc2ccccc2)CCN(C/C=C/c2ccccc2)CC1,-86.4
4,Cl.c1ccc(Nc2c3c(nc4ccccc24)CCC3)cc1,-33.1
5,COc1ccc(Nc2nnc(C)c3ccccc23)cc1C(N)=O,16.1
6,Fc1ccc(N/N=C/c2ccc(N3CCOCC3)cc2)c(F)c1,9.29
7,FC(F)(F)c1ccccc1NC(=S)N1CCN(c2ncccn2)CC1,11.5
8,Clc1ccccc1CSc1nnc(-c2cccnc2)n1Cc1ccco1,-14.2
9,CC1(C)CC(c2nc(-c3ccc([N+](=O)[O-])cc3)cs2)CCO1 (centres unmarked),9.08
10,Cc1ccc(-c2nnc3ccc(SCC(=O)NCc4ccco4)nn23)cc1,4.96
11,O=[N+]([O-])c1ccc(C[n+]2cccc3c4ccccc4ccc32)cc1.[Br-],-18
12,CCCn1c(=N)n(CC(O)COc2ccc(C)cc2)c2ccccc21.Cl (centres unmarked),-68
13,CCc1nnc(N2C(=N)SCC2=O)s1,4.71
14,COc1cc(Cl)c(C)cc1NC(=O)CSc1sc2c(O)cc(=O)[nH]c2c1C#N,18.7
15,COCCn1c(SCC(=O)N2CCC(C)CC2)nc2ccccc2c1=O,-57.9
16,O=C(CN=C1NS(=O)(=O)c2ccccc21)OCC(=O)c1ccccc1,10.8
17,Cc1oc(-c2ccc(Cl)cc2)nc1CN1CCC(C(=O)N2CCN(Cc3ccccc3)CC2)CC1,-48.1
18,O=C(c1ccco1)N1CCN(c2ccc(Cl)cc2)CC1,-5.03
19,COc1nccc(-c2ccc(F)cc2)c1C#N,16.9
20,CC(=O)Nc1ccc(NC(=O)C2CCN(C(=O)c3ccc([N+](=O)[O-])cc3)CC2)cc1,22.3
